# Values without a mark were called inactive.
# Tests used:
# Assay in all cases: log2 ratio of Biotin-Ahx-Ub-VS probe labelling (fragment/DMSO); higher = less target engagement (more negative = stronger competition), active = hit call of the paper (q ≤ 0.05, log2 ratio ≤ -1)
# Conditions in all cases: compound concentration: 200 uM; treatment time: 3 h
# OTUD6B = molecular target: T1, OTUD6B (UniProt Q8N6M0)
# T1 sequence (whole entry): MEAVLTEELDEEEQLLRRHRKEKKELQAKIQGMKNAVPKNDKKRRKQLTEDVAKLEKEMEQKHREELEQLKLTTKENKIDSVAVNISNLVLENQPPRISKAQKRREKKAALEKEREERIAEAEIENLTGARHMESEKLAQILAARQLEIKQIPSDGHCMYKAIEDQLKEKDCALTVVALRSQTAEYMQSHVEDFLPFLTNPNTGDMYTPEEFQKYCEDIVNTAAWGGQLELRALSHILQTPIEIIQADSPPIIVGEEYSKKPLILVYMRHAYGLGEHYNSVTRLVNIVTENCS
# In short: (§1)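 Each value is an average log2 ratio of fragment to vehicle, tested by unpaired t-test. The underlying Spectronaut label-free quantities were global-median-normalised, and only proteins with ≥2 unique peptides were included. Triplicate HEK293T lysate samples (495 µg) were exposed to fragment at 200 µM or vehicle for 3 h, then to Biotin-Ahx-Ub-VS at 0.5 µM final for 1 h, before NeutrAvidin enrichment of labelled DUBs, LysC and trypsin digestion, and diaPASEF LC-MS/MS.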
# OTUD7B = molecular target: T2, OTUD7B (UniProt Q6GQQ9)
# T2 sequence (whole entry): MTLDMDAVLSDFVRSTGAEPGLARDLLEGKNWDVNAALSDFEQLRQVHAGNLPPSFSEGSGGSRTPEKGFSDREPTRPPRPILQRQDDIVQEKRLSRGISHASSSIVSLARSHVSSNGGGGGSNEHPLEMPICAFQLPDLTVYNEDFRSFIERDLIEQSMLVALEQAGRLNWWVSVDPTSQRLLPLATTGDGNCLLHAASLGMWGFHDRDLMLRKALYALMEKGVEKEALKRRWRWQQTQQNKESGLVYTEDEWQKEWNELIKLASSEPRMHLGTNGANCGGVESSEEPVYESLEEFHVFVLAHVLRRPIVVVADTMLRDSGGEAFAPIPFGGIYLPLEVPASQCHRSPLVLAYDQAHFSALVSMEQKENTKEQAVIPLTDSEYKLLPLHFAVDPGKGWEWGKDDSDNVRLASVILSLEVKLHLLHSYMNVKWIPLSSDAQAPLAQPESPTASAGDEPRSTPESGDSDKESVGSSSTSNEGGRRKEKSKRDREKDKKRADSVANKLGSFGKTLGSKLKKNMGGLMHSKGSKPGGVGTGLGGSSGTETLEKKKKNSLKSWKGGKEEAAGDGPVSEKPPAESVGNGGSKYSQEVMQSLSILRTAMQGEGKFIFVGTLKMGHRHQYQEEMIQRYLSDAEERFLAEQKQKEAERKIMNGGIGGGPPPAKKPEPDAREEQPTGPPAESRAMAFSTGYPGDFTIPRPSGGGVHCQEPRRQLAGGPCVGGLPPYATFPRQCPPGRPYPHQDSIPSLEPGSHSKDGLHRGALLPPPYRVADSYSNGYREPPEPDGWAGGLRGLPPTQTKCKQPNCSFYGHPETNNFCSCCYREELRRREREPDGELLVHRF
# In short: as §1
# PRPF8 = PRPF8 (UniProt Q6P2Q9)
# In short: as §1
# PSMD7 = molecular target: T3, PSMD7 (UniProt P51665)
# T3 sequence (whole entry): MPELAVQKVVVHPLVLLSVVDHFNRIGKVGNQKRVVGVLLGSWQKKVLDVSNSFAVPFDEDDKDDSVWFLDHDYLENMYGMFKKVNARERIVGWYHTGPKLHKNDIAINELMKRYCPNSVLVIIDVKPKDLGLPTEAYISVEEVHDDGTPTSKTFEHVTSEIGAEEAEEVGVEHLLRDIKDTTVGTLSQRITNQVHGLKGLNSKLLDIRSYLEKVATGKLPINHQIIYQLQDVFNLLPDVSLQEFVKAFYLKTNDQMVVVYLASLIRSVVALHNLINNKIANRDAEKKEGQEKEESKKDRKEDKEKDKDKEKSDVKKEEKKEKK
# In short: as §1
# UCHL1 = UCHL1 (UniProt P09936)
# In short: as §1
# UCHL3 = molecular target: T4, UCHL3 (UniProt P15374)
# T4 sequence (whole entry): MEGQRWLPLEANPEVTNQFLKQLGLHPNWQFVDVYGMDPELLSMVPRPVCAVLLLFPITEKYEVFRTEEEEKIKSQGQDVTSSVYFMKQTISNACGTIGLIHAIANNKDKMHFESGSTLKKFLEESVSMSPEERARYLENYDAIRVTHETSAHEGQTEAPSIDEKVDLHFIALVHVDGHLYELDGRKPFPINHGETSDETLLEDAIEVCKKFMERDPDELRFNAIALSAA
# In short: as §1
# UCHL5 = molecular target: T5, UCHL5 (UniProt Q9Y5K5)
# T5 sequence (whole entry): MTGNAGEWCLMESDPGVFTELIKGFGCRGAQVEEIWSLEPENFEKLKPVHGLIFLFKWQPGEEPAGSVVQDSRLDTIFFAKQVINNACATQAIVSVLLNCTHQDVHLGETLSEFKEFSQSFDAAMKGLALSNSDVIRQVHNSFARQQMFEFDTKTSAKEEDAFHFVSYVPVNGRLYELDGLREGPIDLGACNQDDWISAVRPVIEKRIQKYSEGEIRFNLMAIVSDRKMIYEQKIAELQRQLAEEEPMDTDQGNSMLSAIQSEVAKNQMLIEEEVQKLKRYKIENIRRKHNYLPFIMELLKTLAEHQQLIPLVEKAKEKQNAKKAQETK
# In short: as §1
# USP10 = USP10 (UniProt Q14694)
# In short: as §1
# USP15 = molecular target: T6, USP15 (UniProt Q9Y4E8)
# T6 sequence (whole entry): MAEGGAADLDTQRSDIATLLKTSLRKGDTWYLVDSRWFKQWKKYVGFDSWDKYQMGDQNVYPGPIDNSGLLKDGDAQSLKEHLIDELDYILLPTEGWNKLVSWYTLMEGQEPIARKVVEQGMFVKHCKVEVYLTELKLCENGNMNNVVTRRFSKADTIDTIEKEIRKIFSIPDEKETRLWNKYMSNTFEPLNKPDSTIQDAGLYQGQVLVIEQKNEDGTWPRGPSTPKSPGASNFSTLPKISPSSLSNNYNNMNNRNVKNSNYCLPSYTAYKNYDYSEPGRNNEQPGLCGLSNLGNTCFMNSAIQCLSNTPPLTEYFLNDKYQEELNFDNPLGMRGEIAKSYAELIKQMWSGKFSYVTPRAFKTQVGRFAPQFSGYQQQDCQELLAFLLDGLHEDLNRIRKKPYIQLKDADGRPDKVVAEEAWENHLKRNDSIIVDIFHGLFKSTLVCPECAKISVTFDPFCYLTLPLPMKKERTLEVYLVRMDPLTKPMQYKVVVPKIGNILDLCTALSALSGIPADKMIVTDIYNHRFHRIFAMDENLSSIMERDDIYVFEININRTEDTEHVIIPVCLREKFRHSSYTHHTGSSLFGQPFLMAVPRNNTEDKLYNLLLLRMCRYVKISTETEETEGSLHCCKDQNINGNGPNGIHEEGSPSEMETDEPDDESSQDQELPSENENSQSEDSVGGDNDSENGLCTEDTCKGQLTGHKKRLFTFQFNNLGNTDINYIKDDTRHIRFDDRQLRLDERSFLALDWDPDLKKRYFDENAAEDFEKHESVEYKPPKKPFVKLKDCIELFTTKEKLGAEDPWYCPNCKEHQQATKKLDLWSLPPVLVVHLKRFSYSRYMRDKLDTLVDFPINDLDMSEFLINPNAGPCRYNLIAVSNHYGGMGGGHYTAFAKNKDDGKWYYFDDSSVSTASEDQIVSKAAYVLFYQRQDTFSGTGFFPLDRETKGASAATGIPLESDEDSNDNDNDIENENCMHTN
# In short: as §1
# USP16 = USP16 (UniProt Q9Y5T5)
# In short: as §1
# USP16, sequence (Q9Y5T5 whole entry, looked up): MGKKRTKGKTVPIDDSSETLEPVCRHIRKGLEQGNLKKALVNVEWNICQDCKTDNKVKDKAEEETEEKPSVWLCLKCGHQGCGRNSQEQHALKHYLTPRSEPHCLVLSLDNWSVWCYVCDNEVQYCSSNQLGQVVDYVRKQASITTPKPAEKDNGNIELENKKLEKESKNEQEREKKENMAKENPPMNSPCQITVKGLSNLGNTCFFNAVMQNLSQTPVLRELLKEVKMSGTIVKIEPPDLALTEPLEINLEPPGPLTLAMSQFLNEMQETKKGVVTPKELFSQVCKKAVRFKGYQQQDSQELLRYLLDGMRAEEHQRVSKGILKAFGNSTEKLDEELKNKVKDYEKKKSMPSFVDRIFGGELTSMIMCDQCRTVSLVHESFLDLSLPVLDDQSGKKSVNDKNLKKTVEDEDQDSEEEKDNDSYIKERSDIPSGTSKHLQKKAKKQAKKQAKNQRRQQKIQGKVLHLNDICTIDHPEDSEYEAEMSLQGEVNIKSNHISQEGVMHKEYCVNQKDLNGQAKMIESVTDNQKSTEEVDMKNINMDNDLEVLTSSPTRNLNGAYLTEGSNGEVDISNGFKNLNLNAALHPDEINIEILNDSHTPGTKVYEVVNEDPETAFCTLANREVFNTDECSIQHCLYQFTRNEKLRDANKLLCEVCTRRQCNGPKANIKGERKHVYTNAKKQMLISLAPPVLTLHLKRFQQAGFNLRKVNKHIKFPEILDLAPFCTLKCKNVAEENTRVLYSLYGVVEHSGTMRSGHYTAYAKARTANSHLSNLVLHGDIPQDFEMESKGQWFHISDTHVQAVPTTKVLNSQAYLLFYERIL
# USP10, sequence (Q14694 whole entry): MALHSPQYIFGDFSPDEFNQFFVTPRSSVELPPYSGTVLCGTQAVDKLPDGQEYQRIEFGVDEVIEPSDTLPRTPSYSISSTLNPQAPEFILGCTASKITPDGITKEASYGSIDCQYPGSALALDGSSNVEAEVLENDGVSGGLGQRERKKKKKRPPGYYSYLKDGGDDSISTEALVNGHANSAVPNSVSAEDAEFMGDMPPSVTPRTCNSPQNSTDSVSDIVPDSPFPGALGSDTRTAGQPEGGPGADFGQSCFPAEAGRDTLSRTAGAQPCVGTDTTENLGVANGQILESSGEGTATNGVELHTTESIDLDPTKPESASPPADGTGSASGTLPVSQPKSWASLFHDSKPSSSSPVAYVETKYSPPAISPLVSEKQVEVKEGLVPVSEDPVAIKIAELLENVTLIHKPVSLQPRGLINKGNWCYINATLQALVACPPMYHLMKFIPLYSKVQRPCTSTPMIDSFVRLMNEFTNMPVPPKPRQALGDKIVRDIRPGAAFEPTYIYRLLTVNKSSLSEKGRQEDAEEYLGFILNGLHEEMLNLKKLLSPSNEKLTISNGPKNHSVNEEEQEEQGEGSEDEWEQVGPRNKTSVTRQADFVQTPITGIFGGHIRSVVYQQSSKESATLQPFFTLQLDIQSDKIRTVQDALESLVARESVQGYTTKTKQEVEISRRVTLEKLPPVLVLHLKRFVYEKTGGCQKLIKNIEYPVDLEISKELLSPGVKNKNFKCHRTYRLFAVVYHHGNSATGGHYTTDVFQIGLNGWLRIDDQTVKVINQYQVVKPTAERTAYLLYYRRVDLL
# UCHL1, sequence (P09936 whole entry, looked up): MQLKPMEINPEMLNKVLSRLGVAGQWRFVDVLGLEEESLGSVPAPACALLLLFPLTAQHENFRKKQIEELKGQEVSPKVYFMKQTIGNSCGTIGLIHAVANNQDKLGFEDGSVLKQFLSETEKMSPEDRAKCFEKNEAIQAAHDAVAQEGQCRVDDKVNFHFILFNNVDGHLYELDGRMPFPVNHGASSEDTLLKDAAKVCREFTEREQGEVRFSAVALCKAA
smiles,measurement,setting,value
Cc1noc(C)c1CNC(=O)CCl,log2 ratio of Biotin-Ahx-Ub-VS probe labelling,OTUD6B,-0.543
same,log2 ratio of Biotin-Ahx-Ub-VS probe labelling,OTUD7B,-1.46 (active)
same,log2 ratio of Biotin-Ahx-Ub-VS probe labelling,PRPF8,-0.184
same,log2 ratio of Biotin-Ahx-Ub-VS probe labelling,PSMD7,-0.529
same,log2 ratio of Biotin-Ahx-Ub-VS probe labelling,UCHL1,-2.12 (active)
same,log2 ratio of Biotin-Ahx-Ub-VS probe labelling,UCHL3,-0.701
same,log2 ratio of Biotin-Ahx-Ub-VS probe labelling,UCHL5,-0.89
same,log2 ratio of Biotin-Ahx-Ub-VS probe labelling,USP10,-0.261
same,log2 ratio of Biotin-Ahx-Ub-VS probe labelling,USP15,-0.867
same,log2 ratio of Biotin-Ahx-Ub-VS probe labelling,USP16,-0.591

# — the supplement of paper PMC11732987, “Enantioselective OTUD7B fragment discovery through chemoproteomics screening and high-throughput optimisation” (Communications Chemistry, 2025)
